Sampled rows, rich in hits. Any-hit rate of the full collection: about 12%.
L3MBTL1 inh: L3MBTL1 (human) inhibition; AID 485360; AlphaScreen L3MBTL1–H3K9me1 peptide binding; Q9Y468; actives 0.66% (n = 230,000); Potency, µM (highest dose often 57.1 µM), for inactives: top-dose activity, negative = inhibition, actives largely listed as inhibitors; further: on the % scale 0 is the no-effect control and ±100 the full control effect; nearly all actives have a fitted effect of over 60% in size
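L3MBTL1 (50 nM) pre-complexed 30 min with biotinylated H3(1-15)K9me1 peptide (75 nM), then compounds added for 30 min at room temperature; AlphaScreen streptavidin donor/nickel chelate acceptor beads (10 ug/mL final) read after 30 min dark incubation.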
HP1b chromo inh: HP1-beta chromodomain-methylated histone interaction inhibition | Potency, µM (top dose mostly 114 µM), for the others: top-dose activity change, negative = inhibition, actives largely listed as inhibitors | actives 0.56% (n = 390,000) | AlphaScreen HP1-beta / biotin-H3K9me3 peptide binding | AID 540317; further: nearly all actives have a fitted effect of over 70% in size
Target sequence (P83916 whole entry, looked up): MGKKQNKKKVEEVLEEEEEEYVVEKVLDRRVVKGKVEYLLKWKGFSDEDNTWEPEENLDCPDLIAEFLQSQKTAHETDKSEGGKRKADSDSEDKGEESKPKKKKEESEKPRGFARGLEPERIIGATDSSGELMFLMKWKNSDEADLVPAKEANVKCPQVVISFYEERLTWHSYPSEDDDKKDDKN
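AlphaScreen: HP1-beta (50 nM) preformed 30 min with biotin-H3(1-18)K9me3 peptide (50 nM) in PBS pH 7.4, 0.01% Tween-20. Compound added for 30 min at RT, then streptavidin donor/nickel chelate acceptor beads (10 ug/mL) for 30 min.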
Sfp PPTase inh: inhibitors of Bacillus subtilis Sfp phosphopantetheinyl transferase; Biochemical Sfp PPTase activity, qHTS; actives 3.5% (n = 310,000); Potency, µM, without a hit: largest response in the series, negative = inhibition, actives largely listed as inhibitors; Q9F4F7;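 further: the enzyme is Sfp with the accession as filed and its product quenches rhodamine fluorescence; 0% = enzyme reaction without inhibitor and -100% = no enzyme wells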
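Fluorescence-quenching assay: 15 nM Sfp-PPTase preincubated 15 min at room temperature with compound, then 5 uM rhodamine-CoA and 12.5 uM BHQ-2-labelled YbbR peptide added. Fluorescence (ex 525/em 598 nm) read at start and after 30 min; difference gives rate.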
BAZ2B inh: inhibitors of human BAZ2B bromodomain | actives 4.4% (n = 360,000) | Q9UIF8 | AlphaScreen BAZ2B-H3K14Ac peptide displacement | Potency, µM (titrated, usually from 114 µM), for the others: at the top dose activity change, negative = inhibition, actives largely listed as inhibitors; further: on the % scale 0 is the no-effect control and ±100 the full control effect; nearly all actives have a fitted effect of over 60% in size
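AlphaScreen luminescence quantifies BAZ2B engagement of H3K14Ac peptide; the protein and biotinylated peptide are both at 50 nM final, buffer PBS pH 7.4 with 0.01% Tween-20, all steps at room temperature.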
JMJD2A Tudor inh: JMJD2A Tudor domain (human) inhibition | O75164 | actives 4.4% (n = 390,000) | AID 504339 | Potency, µM (top dose mostly 114 µM), for inactives: at the highest dose activity change, negative = inhibition, actives largely listed as inhibitors | AlphaScreen JMJD2A-Tudor / H3K4me3 peptide binding; further: on the % scale 0 is the no-effect control and ±100 the full control effect; nearly all actives have a fitted effect of over 50% in size
G9a inh: inhibitors of human histone lysine methyltransferase G9a | Potency, µM (highest dose often 102 µM), for the others: at the top dose activity, negative = inhibition, hits mostly inhibitors | actives 8.8% (n = 350,000) | AID 504332 | G9a H3K9 monomethylation, AlphaScreen, 2 h; further: on the % scale 0 is the no-effect control and ±100 the full control effect; nearly all actives have a fitted effect of over 75% in size
Target sequence (Q96KQ7 913-1193 limits assumed): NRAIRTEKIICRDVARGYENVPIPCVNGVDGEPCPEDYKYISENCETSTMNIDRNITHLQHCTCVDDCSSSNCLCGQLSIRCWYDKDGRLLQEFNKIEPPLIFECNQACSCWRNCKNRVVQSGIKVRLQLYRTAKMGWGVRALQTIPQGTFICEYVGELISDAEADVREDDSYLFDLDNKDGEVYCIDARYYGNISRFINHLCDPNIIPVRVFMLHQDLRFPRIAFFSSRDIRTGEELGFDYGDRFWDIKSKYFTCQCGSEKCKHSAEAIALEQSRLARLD
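G9a (20 nM) preincubated 15 min RT with compounds, then 500 nM biotinylated H3K9 peptide and 20 uM SAM added; 2 h RT reaction. Monomethyl-H3K9 product detected by AlphaScreen with anti-H3K9me1 antibody, streptavidin donor and anti-rabbit IgG acceptor beads.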
* = called active by the depositor; ? = inconclusive; nt = no result shown; ! = a repeat was not active; [ ] = remark or other dose. The call rests on the fitted dose curve; in most records, active means well fitted curve in the direction sought with a large enough effect; inconclusive means small, poorly fitted or top-dose-only effect, or another doubt; inactive means no such curve, though single readings can be large; an effect the other way counts as inactive or inconclusive. Potency means the concentration at half of the fitted maximal effect.

SMILES	L3MBTL1 inh	HP1b chromo inh	Sfp PPTase inh	BAZ2B inh	JMJD2A Tudor inh	G9a inh
Cc1ccc(/C=C/C(=O)Nc2cccc(S(=O)(=O)N3CCOCC3)c2)o1	-18%	50µM*	13µM*	-32%	-28%	8.9µM*
COc1ccccc1NS(=O)(=O)c1cc(NC(=O)CCNC(C)=O)ccc1N1CCCCC1	-9%	-10%	nt	-30%	?	4%[0.501 µM]
S=C(NCc1ccc2[nH]c3c(c2c1)CCCC3)Nc1ccccc1Cl	-24%	?	-10%	35µM*	50µM*	40µM*
O=C(COc1ccc([N+](=O)[O-])cc1)Nc1ccccc1N1CCCC1	-4%	12%	11%	-15%	?	6%
CC(C)(C)OC(=O)N(Cc1ccccc1)Cc1ccccc1OCc1cccc(NC(=O)C2CCC2)c1	nt	34%	nt	nt	-11%	nt
C=CCNC(=S)NNc1nc(Nc2ccccc2)nc(N2CCCCC2)n1	-29%	5%	25%	-26%	-18%[11.4 µM]	?
O=C(CNc1cccc2ccccc12)N/N=C/c1ccc(C(=O)O)cc1	5%	6%	2%	-36%	-33%	?
CCN(CC)c1ccc(NC(=O)c2ccccc2Br)cc1S(=O)(=O)Nc1ccccc1OC	-13%	6.3µM*	3.2µM*	?	18µM*	1.3µM*
CCOc1ccc(C(=O)N2CCCN(C(=O)c3ccc(OCC)cc3)CC2)cc1	14%	10%	-6%	5%	-21%	32µM*
COC(=O)N1CCC2(CCN(C(=O)NC(C)C)CC2)CC1	nt	nt	9%	nt	nt	-39%[12.7 µM]
O=C(Oc1ccc(C(=S)N2CCOCC2)cc1)c1cccc([N+](=O)[O-])c1	1%	-22%	?	-29%	-9%	22µM*
CC(=O)c1ccc(NC(=O)c2ccc3c(c2)nnn3C2CCCC2)cc1	nt	-9%	nt	-3%	-15%	-3%[59 µM]
COC(=O)c1c(C)[nH]c(C(=O)C(C)OC(=O)C2CC2)c1C (stereo unspecified)	-1%	42%	nt	-2%	-17%	7%[12.7 µM]
Cc1noc(C)c1COC(=O)c1cc2c3ccccc3n(C)c2s1	4%	74%	?	6%	10%	40µM*
CCn1c(C)c(C)c2cc(C(=O)NCCCN3CCCCC3)ccc21	nt	1%	4%	40µM*!	?	?
Cc1ccccc1Nc1c(-c2ccc(Cl)s2)nc2cccc(C)n12	nt	4%	nt	-24%	-21%	-22%[59 µM]
CCOc1ccc2[nH]c(=O)c(=O)[nH]c2c1	nt	21%	9%	-6%	5%	-30%[12.7 µM]
CC1(C(=O)N2CCN(C(=O)c3ccco3)CC2)CC1(Br)Br (stereo unspecified)	nt	29%	11%	2%	5%	39%
Cc1cc(C)cc(-n2c(SCC(=O)NCc3ccc4c(c3)OCO4)nc3ccccc3c2=O)c1	-7%	40%	-5%	6%	-4%	31%[59 µM]
Cc1ccc(C)c2c1c1ccccc1n2C	10%	33%	5%	-4%	7%	nt
CC(C)=CCc1c2c(c3occ(-c4ccc(O)cc4)c(=O)c3c1O)C=CC(C)(C)O2	-12%	-12%	0%	?	?	20µM*!
CNC(=S)N(CCc1c(C)[nH]c2ccc(C)cc12)Cc1cc(OC)c(OC)c(OC)c1	-4%	-14%	1%	40µM*	?	50µM*
COc1ccc(C(=O)N2CCCC(C(=O)O)C2)c2ccccc12 (stereo unspecified)	nt	23%	2%	-6%	1%	45µM*
CC(=O)OCCc1c(C)nc2nc[nH]n2c1=O	nt	10%	18%	-9%	-29%	50µM*
O=C(Cn1c(=O)nc(-c2ccccc2)c2cc(Cl)ccc21)NCCc1ccccc1	nt	33%	nt	-4%	0%	4%[12.7 µM]
O=C1CSC(c2ccco2)N1 (stereo unspecified)	-4%	27%	-3%	1%	-4%	79µM*
COc1ccccc1C1OC(=O)CC1C(=O)OC[C@@H]1CCCN2CCCCC12 (stereo partly specified)	nt	nt	34%	nt	nt	nt
c1ccc(CSc2nnc(-c3ccco3)o2)cc1	6%	17%	13%	1%	0%	38%
